For eight molecules, growth results are on record in PubChem BioAssay (NCI).

The panel holds about 83,000 compounds, 20% with a hit somewhere; the sample as a whole holds those more often.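 Percent growth is the endpoint: 0 to 100 indicates growth inhibition (40 means 60% inhibition), 0 means no net growth, and negative values indicate cell death.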 Values without a mark were called inactive. Active and inactive are the calls of the source. Rule for the calls: active = growth percent below 10; inactive = the rest.

Test systems include SK-MEL-2 melanoma; EKVX NSCLC; SN12C renal; UO-31 renal; TK-10 renal; ACHN renal; CAKI-1 renal; A498 renal; CCRF-CEM leukemia; MOLT-4 leukemia; RPMI-8226 leukemia; OVCAR-8 ovarian; OVCAR-5 ovarian; OVCAR-4 ovarian; SK-OV-3 ovarian; IGROV1 ovarian; OVCAR-3 ovarian; HS 578T breast; NCI/ADR-RES ovarian.
Experiment in all cases: NCI-60 one-dose screen, 48 h (100 = growth as untreated, 0 = no growth, -100 = all killed)
Common to all, as to details: 10 µM unless noted

Regarding `N#C/C(=C\c1ccc(-c2ccc(Cl)c(Cl)c2)o1)c1nc(-c2ccco2)cs1`, the growth is 108% in the assay with SK-MEL-2 melanoma; 52.4% in the assay on EKVX NSCLC; 98.6% in the assay with SN12C renal; 69.2% with UO-31 renal; -7.19% (active) in the assay with TK-10 renal; 94% in the assay on ACHN renal. The growth in the assay on CAKI-1 renal was 81.3%; with A498 renal, 94.2%; with CCRF-CEM leukemia, 94.1%; in the assay with MOLT-4 leukemia, 104%; with RPMI-8226 leukemia, 63.6%; in the assay with OVCAR-8 ovarian, 101%. Also, the growth in the assay with OVCAR-5 ovarian is 55.7%; in the assay on OVCAR-4 ovarian it was 37.6%; in the assay on SK-OV-3 ovarian, 85.1%; in the assay on IGROV1 ovarian it was 40.5%; in the assay on OVCAR-3 ovarian it was 81.1%; in the assay with HS 578T breast it was 97.4%. The growth with NCI/ADR-RES ovarian is 101%.

Consider `Cc1cc(C)c2nc3nc(C)cc(C)c3c(N)c2c1`, for which the growth with SK-MEL-2 melanoma was 30.4%; with EKVX NSCLC it was 28.1%; in the assay with SN12C renal it was 24.9%; in the assay on UO-31 renal, -1.17% (active); with TK-10 renal, 41.4%; with ACHN renal, 5.3% (active). Further, the growth with CAKI-1 renal is 10.4%; with A498 renal it was 47%; in the assay with CCRF-CEM leukemia it was 42.3%; with MOLT-4 leukemia, -18.6% (active); in the assay with RPMI-8226 leukemia, -13.5% (active); in the assay with OVCAR-8 ovarian, 45.3%. The growth in the assay with OVCAR-5 ovarian was 28.7%; in the assay with OVCAR-4 ovarian it was 33.6%; in the assay on SK-OV-3 ovarian, 25.4%; with OVCAR-3 ovarian, 26.5%; in the assay with HS 578T breast, 24.3%; in the assay on NCI/ADR-RES ovarian it was 30.9%.

Turning to `CSc1nc(-c2cccc(NC(=O)CCl)c2)c(C#N)c(=O)n1C`, the growth was 70.9% in the assay on SK-MEL-2 melanoma; 70.8% with EKVX NSCLC; 81% in the assay on SN12C renal; -53.2% (active) in the assay on UO-31 renal; 117% in the assay on TK-10 renal; 73.9% with ACHN renal. Further, the growth in the assay on CAKI-1 renal is 83.7%; with A498 renal it was 90.2%; in the assay with CCRF-CEM leukemia it was -16.5% (active); with MOLT-4 leukemia it was 14%; in the assay with RPMI-8226 leukemia, -18.3% (active); with OVCAR-8 ovarian it was 72.6%. Besides, the growth with OVCAR-5 ovarian is 26.7%; in the assay with SK-OV-3 ovarian, 109%; in the assay with IGROV1 ovarian, -64.5% (active); with OVCAR-3 ovarian, 8.91% (active); in the assay with HS 578T breast it was 88.1%; with NCI/ADR-RES ovarian, 75.8%.

In the case of `COc1cc2nc(N3CCCC3)nc(NCC3CCCCC3)c2cc1OC`, the growth in the assay on SK-MEL-2 melanoma is -43.5% (active); in the assay with EKVX NSCLC, 40.2%; in the assay on SN12C renal, 59.6%; in the assay on UO-31 renal, 42.5%; in the assay with TK-10 renal it was -34.7% (active); in the assay with ACHN renal, 16.8%. In addition, the growth is 13.3% in the assay with CAKI-1 renal; -3.66% (active) with A498 renal; -9.68% (active) in the assay on CCRF-CEM leukemia; -16.3% (active) in the assay on MOLT-4 leukemia; -38.2% (active) with RPMI-8226 leukemia; 12.1% in the assay on OVCAR-8 ovarian. Moreover, the growth in the assay with OVCAR-5 ovarian is 29.1%; in the assay on OVCAR-4 ovarian, 33.2%; with SK-OV-3 ovarian it was 77.4%; in the assay on IGROV1 ovarian, 72.3%; with OVCAR-3 ovarian, 13.1%; with HS 578T breast, -33.5% (active). Moreover, in the assay on NCI/ADR-RES ovarian, the growth is 35.3%.

With `Cc1ccc(NS(=O)(=O)c2ccc(-c3cnc(C4CC4)o3)cc2)cc1C`, the growth is 38.5% with SK-MEL-2 melanoma; 27% with EKVX NSCLC; 43.6% in the assay with SN12C renal; 38.5% with UO-31 renal; 44% in the assay on TK-10 renal; 40.7% in the assay on ACHN renal. Also, the growth is 27.2% in the assay with CAKI-1 renal; -15.8% (active) in the assay with A498 renal; 23.5% in the assay on CCRF-CEM leukemia; 30.1% in the assay on MOLT-4 leukemia; 12.4% in the assay with RPMI-8226 leukemia; 28.2% in the assay on OVCAR-8 ovarian. Also, the growth in the assay with OVCAR-5 ovarian was 37.6%; with OVCAR-4 ovarian, 43.2%; in the assay on SK-OV-3 ovarian it was 30.7%; in the assay on IGROV1 ovarian, 29.5%; with OVCAR-3 ovarian, -1.67% (active); in the assay on HS 578T breast it was 14.3%. In addition, the growth with NCI/ADR-RES ovarian was -10.9% (active).

As for `CC(C)C1=C[C@@]23CC[C@@H]4[C@](C)(CCC[C@@]4(C)C(=O)N4CCCNCC4)[C@H]2C[C@@H]1[C@H]1C(=O)CCC(=O)[C@H]13`, the growth is 103% in the assay on SK-MEL-2 melanoma; 95.2% with EKVX NSCLC; 102% with SN12C renal; 79.2% in the assay on UO-31 renal; 104% in the assay with TK-10 renal; 92.1% with ACHN renal. The growth with CAKI-1 renal was 81.1%; in the assay with A498 renal, 97%; with CCRF-CEM leukemia, 101%; in the assay with MOLT-4 leukemia, 96.5%; in the assay with RPMI-8226 leukemia it was 100%; with OVCAR-8 ovarian, 96.6%. Also, the growth in the assay on OVCAR-5 ovarian was 97.9%; in the assay on OVCAR-4 ovarian, 98.8%; with IGROV1 ovarian, 99.2%; in the assay with OVCAR-3 ovarian it was 115%; in the assay on HS 578T breast, 106%; with NCI/ADR-RES ovarian, 94.9%.

With `N#CCCN=Nc1c(O)[nH]c2ccc([N+](=O)[O-])cc12`, the growth is 95.6% in the assay on SK-MEL-2 melanoma; 91.3% in the assay with EKVX NSCLC; 98.7% in the assay with SN12C renal; 76.9% in the assay with UO-31 renal; 108% with TK-10 renal; 96.3% with ACHN renal. Also, the growth in the assay with CAKI-1 renal is 86.1%; in the assay with A498 renal, 94.3%; in the assay on CCRF-CEM leukemia it was 103%; in the assay on MOLT-4 leukemia, 100%; in the assay with RPMI-8226 leukemia it was 105%; in the assay with OVCAR-8 ovarian, 102%. Also, the growth in the assay with OVCAR-5 ovarian is 97%; in the assay with OVCAR-4 ovarian it was 105%; with SK-OV-3 ovarian it was 86%; with OVCAR-3 ovarian, 103%; with HS 578T breast it was 103%; in the assay on NCI/ADR-RES ovarian, 104%.

Regarding `COc1cc2nc(N3CCCC3)nc(Nc3ccccc3)c2cc1OC`, the growth in the assay with SK-MEL-2 melanoma is -52.5% (active); in the assay with EKVX NSCLC, 28.3%; with SN12C renal it was -53.5% (active); with UO-31 renal, -53.5% (active); in the assay on TK-10 renal, 16.5%; in the assay on ACHN renal, -11.2% (active). The growth in the assay on CAKI-1 renal is -19% (active); in the assay with A498 renal it was 40.6%; with CCRF-CEM leukemia, -11.4% (active); in the assay on MOLT-4 leukemia it was -24.7% (active); in the assay on RPMI-8226 leukemia, -19.8% (active); in the assay with OVCAR-8 ovarian it was -30.1% (active). Also, the growth in the assay on OVCAR-4 ovarian is 25.1%; with SK-OV-3 ovarian it was 48.5%; with IGROV1 ovarian, 23.3%; in the assay on OVCAR-3 ovarian, -70.4% (active); with HS 578T breast, -24.2% (active); in the assay with NCI/ADR-RES ovarian it was 18.4%.
